# Source: PubChem BioAssay (Tox21)
# Unmarked numbers belong to inactive results. Records with an inconclusive call do not appear. A call without a number means that no potency is given here. The source made the active and inactive calls. Unless noted, calls follow the shape of the dose curve; as a rule, active = well fitted curve in the direction sought with a large enough effect in the repeat runs; inconclusive = weak or mixed curves; inactive = no such curve, though single readings can be large; an effect the other way counts as inactive or inconclusive.
# Tests used:
# [1] = qHTS assay to identify small molecule antagonists of the androgen receptor (AR) signaling pathway using the MDA cell line in the presence of 0.5 nM R1881 - cell viability counter screen (AID 1259242); also: nearly all actives have a fitted effect of over 45% in size
# Method in brief: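 Cytotoxicity toward MDA-kb2 cells is measured by CellTiter-Fluor live-cell protease fluorescence after 16 hr compound exposure at 37C in the presence of 0.5 nM R1881 stimulator.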
# [2] = biological target: Estrogen receptor (Homo sapiens) (UniProt P03372); experiment: qHTS assay to identify small molecule antagonists of the estrogen receptor alpha (ER-alpha) signaling pathway using the BG1 cell line in the presence of 0.1 nM 17-beta-estradiol (AID 1259244); also: nearly all actives have a fitted effect of over 50% in size
# Method in brief: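 After 5 days in hormone-depleted medium (charcoal-stripped serum, no phenol red), VM7Luc4E2 cells were seeded, incubated 24 h, then co-treated with compound and 0.1 nM (final) estradiol for 22 h before luminescence detection.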
# [3] = qHTS assay to identify small molecule HDAC inhibitors (AID 1259364); also: top concentration of the series differs between compounds; nearly all actives have a fitted effect of over 45% in size
# Method in brief: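 Homogeneous cell-based luminescent assay of endogenous class I/II HDAC activity; HCT-116 cells, 2 h compound exposure, 30 min HDAC-Glo development at RT.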
# [4] = qHTS assay to identify small molecule HDAC inhibitors - cell viability counter screen (AID 1259365); also: series mostly up to about 92 µM; nearly all actives have a fitted effect of over 50% in size
# Method in brief: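 Cytotoxicity was gauged in wild-type HCT-116 cells after a brief 2hr treatment with DMSO-dissolved compounds at 37C and 5% CO2, using CellTiter-Glo luminescence developed for 30min at room temperature.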
# [5] = qHTS assay to identify small molecule antagonists of the sonic hedgehog signaling (Shh) pathway - cell viability counter screen (AID 1259367); also: nearly all actives have a fitted effect of over 55% in size
# Method in brief: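 NIH/3T3-derived Gli1-Luc reporter cells (2,000 per well) rested 4 hr at 37 C, then received DMSO compounds plus conditioned medium. After 23 hr of treatment, CellTiter-Fluor was added for 1 hr at 37C and fluorescence read.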
# [6] = qHTS assay to identify small molecule agonists of the sonic hedgehog signaling (Shh) pathway (AID 1259368; calls by dose curve;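 also: NIH/3T3-derived 3T3Gli1-Luc cells carrying a stable Gli1-driven firefly luciferase reporter; series mostly up to about 92 µM; nearly all actives have a fitted effect of over 15% in size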)
# Method in brief: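 Steps: seed 3T3 Gli1-Luc cells, incubate 4 hr at 37 C, pin-transfer compounds in DMSO alongside a positive control, incubate 24 hr, add luciferase detection reagent, wait 30 min at room temperature, read luminescence.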
# [7] = biological target: Estrogen receptor beta (Homo sapiens) (UniProt Q92731); experiment: qHTS assay to identify small molecule agonists of the estrogen receptor beta (ER-beta) signaling pathway (AID 1259377; active = well fitted activation curve with a large enough effect in the signal ratio in the repeat runs, not every such curve was filed as active; the % refers to the signal ratio; also: potency is read from the fitted curve at half-maximal effect)
# Method in brief: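 Measured by fluorescence intensity from a B/G FRET beta-lactamase substrate (2 h, room temperature) in ER-beta-UAS-bla HEK293T cells treated with DMSO-dissolved compounds for 16 hr at 37C and 5% CO2.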
# [8] = biological target: Estrogen receptor beta (Homo sapiens) (UniProt Q92731); experiment: qHTS assay to identify small molecule antagonists of the estrogen receptor beta (ER-beta) signaling pathway (AID 1259378; active = well fitted inhibition curve with a large enough effect in the signal ratio in the repeat runs, not every such curve was filed as active; the % refers to the signal ratio)
# Method in brief: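 ER-beta-UAS-bla HEK293T (GripTite) cells in 2% charcoal-stripped FBS medium were preincubated 6 hr at 37C, dosed with compound, then stimulated with 1 nM E2 (final) for 16 hr; beta-lactamase reporter read by B/G FRET fluorescence after 2 hr substrate loading.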
# [9] = qHTS assay to identify small molecule agonists of the androgen receptor (AR) signaling pathway in the presence of an antagonist - cell viability counter screen (AID 1259379);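 also: MDA-kb2 human breast cancer cells carrying an MMTV luciferase reporter; series mostly up to about 92 µM; nearly all actives have a fitted effect of over 25% in size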
# Method in brief: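 Fluorescence from CellTiter-Fluor, added after 15 hr and read 1 hr later, gave cell viability. Cells were MDA-kb2 exposed to compounds (15 concentrations) in the presence of 3.0uM nilutamide at 37C, 0% CO2.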
# [10] = qHTS assay to identify small molecule antagonists of the estrogen receptor beta (ER-beta) signaling pathway - cell viability counter screen (AID 1259382); also: series mostly up to about 92 µM; nearly all actives have a fitted effect of over 55% in size
# Method in brief: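 Following a 6 hr plating period, HEK293T cells carrying a UAS-driven beta-lactamase reporter under ER-beta control received compounds and 1nM E2 (final). After 16 hr at 37C and 2 hr substrate loading, CellTiter-Glo luminescence indicated viability.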
# [11] = biological target: Estrogen receptor (Homo sapiens) (UniProt P03372); experiment: qHTS assay to identify small molecule agonists of the estrogen receptor alpha (ER-alpha) signaling pathway in the presence of an antagonist (AID 1259383; calls by dose curve; also: nearly all actives have a fitted effect of over 15% in size; also: potency is read from the fitted curve at half-maximal effect; as to activation: top concentration of the series differs between compounds)
# Method in brief: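 Cells are hormone-deprived for 5 days (charcoal-stripped FBS, no phenol red), plated for 24hr, spiked with 10.0nM ICI-182,780, then dosed at 15 concentrations. After 22hr at 37C, ONE-Glo luminescence reports ERE-luciferase activity.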
# [12] = biological target: Thyrotropin receptor (Homo sapiens) (UniProt P16473); experiment: qHTS assay to identify small molecule antagonists of the thyroid stimulating hormone receptor (TSHR) signaling pathway (AID 1259385; calls by dose curve; also: nearly all actives have a fitted effect of over 20% in size; also: potency is read from the fitted curve at half-maximal effect)
# Method in brief: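 TSHR-HEK293 cells were plated and held 18 h at 37C/5% CO2, then given compound plus Ro20-1724 and stimulated with TSH at 1.5 ng/mL final. After 30 min at room temperature, cAMP was detected with cAMP-d2/anti-cAMP-cryptate (1 h) by fluorescence.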
# [13] = qHTS assay to identify small molecule agonists of the estrogen receptor alpha (ER-alpha) signaling pathway in the presence of an antagonist - cell viability counter screen (AID 1259386);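 also: series mostly up to about 92 µM; cells exposed to compounds for 22 h at 37 °C before the viability read; nearly all actives have a fitted effect of over 30% in size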
# Method in brief: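 Cells are starved of estrogens for 5 days in charcoal-stripped serum, seeded for 24hr and co-treated with ICI-182,780 (10.0nM final) and test compounds. After 22hr at 37C, viability is read as CellTiter-Fluor fluorescence.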
# [14] = qHTS assay to identify small molecule agonists of the sonic hedgehog signaling (Shh) pathway - cell viability counter screen (AID 1259366); also: nearly all actives have a fitted effect of over 50% in size
# Method in brief: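 Stable Gli1-Luc NIH/3T3 clone, 2,000 cells/well. Compound exposure 24hr at 37C. Read-out: CellTiter-Fluor fluorescence.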
# [15] = qHTS assay to identify small molecule agonists of the estrogen receptor beta (ER-beta) signaling pathway - cell viability counter screen (AID 1259380); also: nearly all actives have a fitted effect of over 30% in size
# Method in brief: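 Same-well viability counter screen. Cells: ER-beta-UAS-bla HEK293T, plated 6 hr before compound, in 2% charcoal-stripped FBS. Compound exposure 16 hr, 37C; viability by CellTiter-Glo luminescence after 30 min at room temperature.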
# [16] = biological target: Androgen receptor (Homo sapiens) (UniProt P10275); experiment: qHTS assay to identify small molecule agonists of the androgen receptor (AR) signaling pathway in the presence of an antagonist (AID 1259381; calls by dose curve; also: nearly all actives have a fitted effect of over 15% in size)
# Method in brief: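 Cells are MDA-kb2 (human breast carcinoma, MMTV-luc, AR/GR responsive). Nilutamide is present at 3.0uM final throughout; compounds are added at 15 concentrations and incubated 16hr at 37C before ONE-Glo luminescence detection.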
# [17] = qHTS assay to identify small molecule agonists or antagonists of the thyroid stimulating hormone receptor (TSHR) signaling pathway - wild type cell line counter screen (AID 1259384; calls by dose curve)
# Method in brief: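 Wild-type HEK293 cells were plated 18 h at 37 C/5% CO2, pin-dosed with compound plus Ro20-1724 medium, held 30 min at room temperature, then given cAMP-d2 and anti-cAMP-cryptate; fluorescence was read after 1 h. Fifteen concentrations, triplicate.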
# [18] = qHTS assay to identify small molecule antagonists of the sonic hedgehog signaling (Shh) pathway (AID 1259369; calls by dose curve; also: nearly all actives have a fitted effect of over 45% in size; also: potency is read from the fitted curve at half-maximal effect)
# Method in brief: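 Inhibition of Shh signalling is measured as reduced Gli1-response-element firefly luciferase output in an NIH/3T3-derived stable reporter clone stimulated with conditioned medium for 24hr.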
# [19] = qHTS assay to identify small molecule phospholipidosis (PLD) inducers (AID 1259344; active = well fitted curve in the direction sought with a large enough effect; an effect the other way counts as inactive or inconclusive; also: potency is read from the fitted curve at half-maximal effect)
# Method in brief: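 HepG2 cells on collagen I, attached 4 h at 37 C, were co-treated with compound and LipidTOX Red dye for 24 h at 37 C, then fixed with paraformaldehyde plus Hoechst 33342 and imaged by high-content microscopy for phospholipid accumulation.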
# Chain of Estrogen receptor beta (Homo sapiens) (Q92731 whole entry, looked up): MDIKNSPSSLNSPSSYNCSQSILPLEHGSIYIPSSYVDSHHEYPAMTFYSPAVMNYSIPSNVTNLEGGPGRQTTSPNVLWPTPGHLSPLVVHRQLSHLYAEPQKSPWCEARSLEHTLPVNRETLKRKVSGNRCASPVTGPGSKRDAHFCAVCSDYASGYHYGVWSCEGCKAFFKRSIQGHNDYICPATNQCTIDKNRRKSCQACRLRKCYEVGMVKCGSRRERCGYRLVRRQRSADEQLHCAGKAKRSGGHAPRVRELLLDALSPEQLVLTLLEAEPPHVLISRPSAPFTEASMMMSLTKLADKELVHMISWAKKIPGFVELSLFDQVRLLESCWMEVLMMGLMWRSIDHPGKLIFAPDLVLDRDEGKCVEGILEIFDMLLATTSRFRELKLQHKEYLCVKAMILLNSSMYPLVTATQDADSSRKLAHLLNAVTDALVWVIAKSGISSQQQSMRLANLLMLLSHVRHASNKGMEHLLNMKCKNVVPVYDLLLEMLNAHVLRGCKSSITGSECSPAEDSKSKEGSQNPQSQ
# Chain of Estrogen receptor (Homo sapiens) (P03372 whole entry, looked up): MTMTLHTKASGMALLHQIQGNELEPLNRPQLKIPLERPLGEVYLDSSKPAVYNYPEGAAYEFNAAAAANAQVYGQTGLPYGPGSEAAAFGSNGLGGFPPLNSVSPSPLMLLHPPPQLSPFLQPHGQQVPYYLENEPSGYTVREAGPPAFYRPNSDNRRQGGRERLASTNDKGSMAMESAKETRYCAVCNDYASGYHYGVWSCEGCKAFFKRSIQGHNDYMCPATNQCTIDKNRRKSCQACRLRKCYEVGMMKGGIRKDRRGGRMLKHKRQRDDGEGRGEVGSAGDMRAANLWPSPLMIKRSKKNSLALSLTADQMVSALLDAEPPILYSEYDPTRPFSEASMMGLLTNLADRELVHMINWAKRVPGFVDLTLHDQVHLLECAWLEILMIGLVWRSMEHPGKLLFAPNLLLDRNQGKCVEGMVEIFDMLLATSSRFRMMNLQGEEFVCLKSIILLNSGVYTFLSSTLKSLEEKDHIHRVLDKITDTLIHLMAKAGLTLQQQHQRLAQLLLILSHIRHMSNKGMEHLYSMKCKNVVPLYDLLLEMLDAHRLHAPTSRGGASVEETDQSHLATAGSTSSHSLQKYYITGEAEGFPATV
# Chain of Thyrotropin receptor (Homo sapiens) (P16473 whole entry, looked up): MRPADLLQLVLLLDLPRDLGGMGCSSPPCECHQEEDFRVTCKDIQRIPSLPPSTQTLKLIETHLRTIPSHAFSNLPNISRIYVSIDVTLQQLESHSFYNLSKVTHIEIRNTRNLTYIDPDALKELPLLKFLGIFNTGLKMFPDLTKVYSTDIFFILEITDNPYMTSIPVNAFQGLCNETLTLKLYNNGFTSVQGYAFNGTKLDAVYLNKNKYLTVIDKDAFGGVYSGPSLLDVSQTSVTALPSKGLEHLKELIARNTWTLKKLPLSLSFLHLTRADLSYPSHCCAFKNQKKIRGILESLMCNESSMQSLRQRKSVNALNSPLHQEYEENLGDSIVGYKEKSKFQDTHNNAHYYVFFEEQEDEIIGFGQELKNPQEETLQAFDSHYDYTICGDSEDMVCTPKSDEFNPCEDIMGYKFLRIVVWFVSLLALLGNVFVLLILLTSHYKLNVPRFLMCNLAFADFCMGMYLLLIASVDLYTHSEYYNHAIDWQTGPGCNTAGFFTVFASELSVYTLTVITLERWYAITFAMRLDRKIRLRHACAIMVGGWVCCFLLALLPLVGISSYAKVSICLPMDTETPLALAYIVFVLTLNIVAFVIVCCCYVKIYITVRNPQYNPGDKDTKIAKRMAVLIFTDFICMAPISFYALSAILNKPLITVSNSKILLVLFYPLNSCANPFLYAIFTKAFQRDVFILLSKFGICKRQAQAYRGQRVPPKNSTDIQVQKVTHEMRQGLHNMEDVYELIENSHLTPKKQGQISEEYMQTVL
# Chain of Androgen receptor (Homo sapiens) (P10275 whole entry, looked up): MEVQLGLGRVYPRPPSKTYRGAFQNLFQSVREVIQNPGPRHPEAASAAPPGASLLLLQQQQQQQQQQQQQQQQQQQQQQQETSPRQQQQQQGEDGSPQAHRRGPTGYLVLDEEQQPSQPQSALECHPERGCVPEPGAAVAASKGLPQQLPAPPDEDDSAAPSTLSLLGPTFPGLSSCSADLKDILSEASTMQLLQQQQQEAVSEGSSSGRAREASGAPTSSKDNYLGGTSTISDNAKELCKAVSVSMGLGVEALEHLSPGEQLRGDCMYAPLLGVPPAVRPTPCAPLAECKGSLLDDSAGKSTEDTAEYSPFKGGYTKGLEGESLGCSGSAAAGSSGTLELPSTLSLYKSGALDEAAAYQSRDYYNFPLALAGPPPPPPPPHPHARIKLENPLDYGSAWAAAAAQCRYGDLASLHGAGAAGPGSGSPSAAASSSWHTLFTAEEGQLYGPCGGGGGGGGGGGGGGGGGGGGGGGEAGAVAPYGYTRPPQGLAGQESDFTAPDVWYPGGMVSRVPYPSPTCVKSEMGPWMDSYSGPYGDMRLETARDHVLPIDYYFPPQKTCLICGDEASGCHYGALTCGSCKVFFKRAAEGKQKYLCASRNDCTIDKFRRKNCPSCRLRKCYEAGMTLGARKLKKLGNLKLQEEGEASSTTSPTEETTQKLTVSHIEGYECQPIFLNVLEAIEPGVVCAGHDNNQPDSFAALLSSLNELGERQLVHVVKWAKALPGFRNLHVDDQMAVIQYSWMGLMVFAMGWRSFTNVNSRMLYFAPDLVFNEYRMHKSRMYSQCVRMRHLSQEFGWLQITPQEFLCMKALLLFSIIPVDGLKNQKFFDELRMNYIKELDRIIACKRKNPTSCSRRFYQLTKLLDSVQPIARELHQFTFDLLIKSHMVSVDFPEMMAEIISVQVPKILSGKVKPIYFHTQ
smiles,measurement,setting,value
CCC(=O)OC(=O)CC,Potency,[1],inactive
same,Potency,[2],inactive
same,Potency,[3],inactive
same,Potency,[4],inactive
same,Potency,[5],inactive
same,Potency,[6],inactive
same,Potency,[7],inactive
same,Potency,[8],inactive
same,Potency,[9],inactive
same,Potency,[10],inactive
same,Potency,[11],inactive
same,Potency,[12],inactive
same,Potency,[13],inactive
C=CC(=O)OCCOC(=O)C=C,Potency,[1],inactive
same,Potency,[2],inactive
same,Potency,[3],inactive
same,Potency,[4],inactive
same,Potency,[14],inactive
same,Potency,[5],inactive
same,Potency,[6],inactive
same,Potency,[15],inactive
same,outcome,[16],inactive
same,Potency,[10],inactive
same,Potency,[11],61.1 µM (active)
same,outcome,[17],inactive
same,Potency,[12],inactive
same,Potency,[13],inactive
OC1CCCc2ccccc21 (stereo not drawn),Potency,[1],inactive
same,Potency,[2],inactive
same,Potency,[3],inactive
same,Potency,[4],inactive
same,Potency,[5],inactive
same,Potency,[6],inactive
same,Potency,[18],inactive
same,Potency,[9],inactive
same,Potency,[10],inactive
same,outcome,[17],inactive
same,Potency,[12],inactive
same,Potency,[13],inactive
NC[C@H]1O[C@H](O[C@H]2[C@H](O[C@@H]3O[C@H](CO)[C@@H](O)[C@H]3O)C(O)[C@H](N)C[C@@H]2N)[C@H](N)[C@@H](O)[C@@H]1O (stereo partly drawn),"viability change, negative = cytotoxic",[1],2.91% [at 8.39 µM]
same,Potency,[19],inactive
same,"activity change, negative = inhibition",[3],-0.407% [at 8.39 µM]
same,"activity change, negative = cytotoxicity",[4],-0.0056% [at 8.39 µM]
same,"viability change, negative = cytotoxic",[14],2.25% [at 8.39 µM]
same,"viability change, negative = cytotoxic",[5],-1.51% [at 8.39 µM]
same,activity change,[6],"-1.1% [at 8.39 µM, active compounds read high]"
same,"activity change, negative = inhibition",[18],-6.57% [at 8.39 µM]
same,"activity change, negative = cytotoxicity",[9],2.75% [at 8.39 µM]
same,"activity change, negative = cytotoxicity",[15],1.6% [at 8.39 µM]
same,"activity change, negative = cytotoxicity",[10],0.11% [at 8.39 µM]
same,cAMP activity change,[17],-9.73% [at 8.39 µM]
same,"activity change, negative = inhibition",[12],-4.82% [at 8.39 µM]
Fc1ccc(C(c2ccc(F)cc2)N2CCNCC2)cc1,Potency,[1],inactive
same,Potency,[2],inactive
same,Potency,[3],inactive
same,Potency,[4],inactive
same,Potency,[6],inactive
same,Potency,[18],2.98 µM (active)
same,Potency,[7],inactive
same,Potency,[8],inactive
same,outcome,[16],inactive
same,Potency,[10],inactive
same,Potency,[11],inactive
same,Potency,[12],inactive
C#C[C@]1(OC(C)=O)CC[C@H]2[C@@H]3CCC4=C[C@@H](OC(C)=O)CC[C@@H]4[C@H]3CC[C@@]21C,Potency,[1],inactive
same,Potency,[19],10 µM (active)
same,Potency,[3],inactive
same,Potency,[4],inactive
same,Potency,[14],inactive
same,Potency,[5],inactive
same,Potency,[6],inactive
same,Potency,[7],0.335 µM (active)
same,Potency,[9],inactive
same,Potency,[10],inactive
same,Potency,[11],0.0531 µM (active)
same,outcome,[17],inactive
same,Potency,[12],11.9 µM (active)
CCCCC(CC)COC(=O)CCCCC(=O)OCc1ccccc1 (stereo not drawn),Potency,[1],inactive
same,Potency,[2],inactive
same,Potency,[3],inactive
same,Potency,[4],inactive
same,Potency,[5],inactive
same,Potency,[6],inactive
same,Potency,[18],inactive
same,Potency,[7],inactive
same,Potency,[9],inactive
same,Potency,[15],inactive
same,Potency,[10],inactive
same,outcome,[17],inactive
same,Potency,[12],inactive
same,Potency,[13],inactive
Nc1nc(N)nc(-c2cc(Cl)ccc2Cl)n1,Potency,[1],inactive
same,Potency,[19],inactive
same,Potency,[3],inactive
same,Potency,[4],inactive
same,Potency,[14],inactive
same,Potency,[5],inactive
same,Potency,[6],inactive
same,Potency,[18],inactive
same,Potency,[9],inactive
same,Potency,[15],inactive
same,Potency,[10],inactive
same,Potency,[13],inactive
